Assay outcomes as filed in PubChem.
A selection: hits, their analogues and other compounds. The true share with any hit is near 2.3%.
Nrf2 inh: Nrf2 pathway inhibition; A549 ARE-Fluc reporter, luciferase luminescence, 18-24 h; 360,000 tested, 2.1% active; AID 504444; Potency, µM (doses to about 46 µM), for the others: top-dose activity change, negative = inhibition, most hits filed as inhibitors; also: potency is read from the fitted curve at half-maximal effect; % is scaled to controls: 0 for no effect and ±100 for the full control effect; nearly all actives have a fitted effect of over 60% in size
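Concentration-response testing used A549 ARE_Fluc cells at 5000 cells/well. Following an 18-24 h compound incubation, viability was read by fluorescence (Ex 405/Em 525) and luciferase output by luminescence.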
A549 tox: counter-screen for Nrf2 inhibitors: cytotoxicity in A549 cells | A549 ARE-Fluc cells, CellTiter-Fluor viability, 18-24 h | Potency, µM (titrated, usually from 46 µM), for the others: top-dose activity change, negative = cytotoxicity, most hits filed as inhibitors | 390,000 tested, 0.16% active; also: potency is read from the fitted curve at half-maximal effect; % is scaled to controls: 0 for no effect and ±100 for the full control effect
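A549 ARE_Fluc cells in 5% FBS OPTI-MEM were exposed to compounds in concentration-response for 18-24 h at 37 deg C. Viability was read by CellTiter-Fluor fluorescence (Ex 405/Em 525) after 30 min, before the luciferase read.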
IDH1 R132H inh: blocks human mutant IDH1 R132H enzyme | IDH1-R132H enzyme, NADPH consumption, diaphorase/resazurin fluorescence | 390,000 tested, 0.093% active | Potency, µM (doses to about 76.6 µM), for the others: at the highest dose activity change, negative = inhibition, most hits filed as inhibitors; also: potency is read from the fitted curve at half-maximal effect; % is scaled to controls: 0 for no effect and ±100 for the full control effect; nearly all actives have a fitted effect of over 65% in size
Target sequence (O75874 whole entry R132H, stated change not applied): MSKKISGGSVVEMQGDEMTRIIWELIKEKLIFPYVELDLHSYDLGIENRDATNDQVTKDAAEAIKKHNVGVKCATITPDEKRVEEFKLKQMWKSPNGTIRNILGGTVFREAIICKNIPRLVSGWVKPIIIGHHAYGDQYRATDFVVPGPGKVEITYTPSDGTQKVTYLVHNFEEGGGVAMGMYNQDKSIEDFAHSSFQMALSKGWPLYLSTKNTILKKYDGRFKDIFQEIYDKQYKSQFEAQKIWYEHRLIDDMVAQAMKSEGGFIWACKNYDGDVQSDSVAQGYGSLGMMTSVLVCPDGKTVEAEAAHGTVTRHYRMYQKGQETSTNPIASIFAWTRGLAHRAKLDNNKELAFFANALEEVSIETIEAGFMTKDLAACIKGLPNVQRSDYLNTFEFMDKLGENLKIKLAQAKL
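IDH1-R132H (0.5 ug/mL dispensed) in pH 7.5 Tris buffer was preincubated 30 min with compound, then given a substrate mix of 0.016 mM NADPH and 2 mM alpha-KG for 80 min at room temperature; remaining NADPH was read by diaphorase/resazurin fluorescence.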
Nrf2 ARE act: Nrf2 pathway activation. AREc32 ARE-luciferase reporter (MCF7-derived line), luminescence, 24 h. 410,000 tested, 0.31% active. AID 624171. Potency, µM (top dose mostly 46.1 µM), inactives show at the top dose activation, usual class: activators; also: potency is read from the fitted curve at half-maximal effect; % of control where 0% means no effect; nearly all actives have a fitted effect of over 65% in size
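AREc32 cells carrying an ARE-driven firefly luciferase, 1000 cells/well in OPTI-MEM with 5% FBS, dosed after overnight attachment and incubated 24 hr at 37 deg C. Steady-Glo luminescence read after 30 min at RT.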
Giardia killer: Giardia lamblia killing | activity change, % at 7.66 µM, hits read low | 340,000 tested, 0.15% active | Giardia lamblia trophozoite viability; in the data active = activity change below about -80%; inconclusive = between about -30% and that limit;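 also: parasites exposed to compound for two days anaerobically before the ATP read; % is scaled to controls: 0 for no effect and ±100 for the full control effect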
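Luminescent ATP signal served as the viability read-out, measured 15-30 min after adding ATP detection reagent to trophozoites that had been incubated with compounds for 48 hrs at 37 deg C anaerobically at 100 cells/well.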
Apoferritin bind: binds horse apoferritin like a general anesthetic; 350,000 tested, 0.074% active; AID 485281; Potency, µM (top dose mostly 77.5 µM), for inactives: top-dose activity change, negative = displacement, hits mostly inhibitors; P02791; apoferritin/1-aminoanthracene competitive binding, fluorescence; also: potency is read from the fitted curve at half-maximal effect; % is scaled to controls: 0 for no effect and ±100 for the full control effect; nearly all actives have a fitted effect of over 20% in size
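In PBS, apoferritin at 10 uM is loaded with 1-AMA from a 50% saturated solution. After 10 min of compound exposure at ambient temperature, reduced 535 nm fluorescence indicates probe displacement.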
An asterisk follows results filed as active; ? = inconclusive; . = not tested or not shown; [ ] = another dose, or the depositor's remark. Unless noted, calls follow the shape of the dose curve; as a rule, active = well fitted curve in the direction sought with a large enough effect; inconclusive = small, poorly fitted or top-dose-only effect, or another doubt; inactive = no such curve, though single readings can be large; an effect the other way counts as inactive or inconclusive.

SMILES | Nrf2 inh | A549 tox | IDH1 R132H inh | Nrf2 ARE act | Giardia killer | Apoferritin bind
NC(=O)CC(NC(=O)c1ccccc1)c1ccc(N2CCN(c3ccc(F)cc3)CC2)c([N+](=O)[O-])c1 (configuration not stated) | 21µM* | -19% | -4% | 0% | 1 | ?
COc1ccc(S(=O)(=O)c2cc3cc(C(C)(C)C)cc(O)c3oc2=O)cc1 | ? | 3% | -10% | 16µM* | . | ?
CCOc1ccc(-c2nc(CSCC(=O)NCc3ccc(Cl)cc3)c(C)o2)cc1 | . | 7% | 23% | -2% | . | 2%
Cc1cc(-c2ccc(S(=O)(=O)Nc3ccc(Cl)cc3C)cc2)on1 | 21µM* | -9% | 10% | 0% | . | ?
Cc1cccc(S(=O)(=O)NC2CCN(C#N)C2)c1 (configuration not stated) | -6% | -1% | . | . | . | .
COc1ccc(-c2nc3ccc(C)cn3c2CC(C)(C)C)cc1OC | . | . | . | 7% | . | .
CCCC12CN3CC(C)(CN(C1)C3c1ccc([N+](=O)[O-])o1)C2=O (configuration not stated) | 3% | 1% | 9% | -1% | -87* | -5%
CCN(CC)c1ccc(C2NC(=O)c3ccccc3N2)cc1 (configuration not stated) | ? | ? | -5% | 3% | -86* | .
O=C(Nc1ccc2c(c1)OCCO2)C(c1ccnc2ccccc12)N1CCC(Cc2ccccc2)CC1 (configuration not stated) | . | . | . | 4% | . | .
Cc1nnc(Cc2ccco2)c2n[nH]c(C)c12 | . | . | 7% | 11µM* | . | .
Cc1ccc2nc(-c3ccc(NC(=O)COC(=O)c4ccc(Br)o4)cc3)sc2c1 | ? | -12% | 7% | 0% | ? | 5%
Cc1ccc(C)c(Nc2nnc(-c3ccc(C)c(S(=O)(=O)NCC4CCCO4)c3)c3ccccc23)c1 (configuration not stated) | 23µM* | -12% | -7% | 5% | . | 53%
O=C(CCN1CCC(c2ccccc2)C1)c1ccccc1 (configuration not stated) | . | 2% | 0% | 8% | -13 | -5%
Cc1ccccc1-c1ccc2c(c1)O[C@H](CN(C)C(=O)C1CC1)[C@@H](C)CN([C@@H](C)CO)S2(=O)=O | . | . | 7% | 0% | . | .
CCN1CCN(Cc2ccc(NC(=O)c3ccc(C)c(/C=C/c4cnc(Nc5cc(N6CCNCC6)nc(C)n5)cn4)c3)cc2C(F)(F)F)CC1 | 18µM* | ? | 14% | -6% | 3 | -10%
O=C(Nc1ccccc1Cl)c1ccc([N+](=O)[O-])o1 | -12% | 0% | -4% | 8% | -83* | -10%
Cc1ccc2nc(-c3ccc(NC(=O)COC(=O)c4ccco4)cc3)sc2c1 | 6.5µM* | 9% | 2% | 0% | -14 | -7%
N#C/C(=C(/O)COc1ccccc1)c1nc2ccccc2s1 | ? | -17% | -4% | 0% | 30 | -2%
CCOc1ccccc1CNC(=O)Cn1nc(C)c2c(C)n(-c3ccc(C)cc3)nc2c1=O | 9.2µM* | 1% | -9% | 9% | -17 | -13%
COc1cc(C=C2CCCC(=Cc3ccc(OCC4CO4)c(OC)c3)C2=O)ccc1OCC1CO1 (configuration not stated) | . | . | 0% | -5% | . | .
C=CCn1c(C)cc(C(=O)COC(=O)c2ccc(N)c([N+](=O)[O-])c2)c1C | ? | -11% | 3% | 0% | 2 | -11%
CC(=O)Nc1cccc(-c2ccnc3c2CC(C)(C(=O)NCc2cccs2)O3)c1 (configuration not stated) | . | . | . | 0%[9.22 µM] | . | .
O=c1[nH]c(Nc2ccccc2Cl)cc2ccccc12 | -3% | -2% | 8% | 14% | -19 | .
O=C(CN1C(=O)c2ccccc2S1(=O)=O)c1ccccc1 | . | 6% | 0% | -3% | 5 | 1%
O=C(CCNS(=O)(=O)c1ccc2c(c1)CCN2C(=O)C1CC1)N1CCN(c2cccc(Cl)c2)CC1 | . | 0% | -3% | 1% | . | 295%
